# Results filed as inconclusive are left out. Where a call stands in place of a potency, no number is given. A number with no mark means an inactive call. Active and inactive are the calls of the source. Unless noted, calls follow the shape of the dose curve; as a rule, active = well fitted curve in the direction sought with a large enough effect in the repeat runs; inconclusive = weak or mixed curves; inactive = no such curve, though single readings can be large; an effect the other way counts as inactive or inconclusive.
# Key:
# [1] = qHTS assay to identify small molecule antagonists of the estrogen related receptor (ERR) signaling pathway from Tox21 library - cell viability counter screen (AID 1224834); also: nearly all actives have a fitted effect of over 30% in size
# In short: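 CellTiter-Fluor fluorescence measured; ERR cells; 17.5 h compound incubation at 37 C; 30 min reagent step.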
# [2] = target: Luciferin 4-monooxygenase (Photinus pyralis) (UniProt P08659); test: qHTS assay to identify small molecule inhibitors of firefly luciferase (AID 1224835); also: nearly all actives have a fitted effect of over 25% in size; also: potency is read from the fitted curve at half-maximal effect; as to activity change, negative = inhibition: series mostly up to about 120 µM
# Chain of Luciferin 4-monooxygenase (Photinus pyralis) (P08659 whole entry, looked up): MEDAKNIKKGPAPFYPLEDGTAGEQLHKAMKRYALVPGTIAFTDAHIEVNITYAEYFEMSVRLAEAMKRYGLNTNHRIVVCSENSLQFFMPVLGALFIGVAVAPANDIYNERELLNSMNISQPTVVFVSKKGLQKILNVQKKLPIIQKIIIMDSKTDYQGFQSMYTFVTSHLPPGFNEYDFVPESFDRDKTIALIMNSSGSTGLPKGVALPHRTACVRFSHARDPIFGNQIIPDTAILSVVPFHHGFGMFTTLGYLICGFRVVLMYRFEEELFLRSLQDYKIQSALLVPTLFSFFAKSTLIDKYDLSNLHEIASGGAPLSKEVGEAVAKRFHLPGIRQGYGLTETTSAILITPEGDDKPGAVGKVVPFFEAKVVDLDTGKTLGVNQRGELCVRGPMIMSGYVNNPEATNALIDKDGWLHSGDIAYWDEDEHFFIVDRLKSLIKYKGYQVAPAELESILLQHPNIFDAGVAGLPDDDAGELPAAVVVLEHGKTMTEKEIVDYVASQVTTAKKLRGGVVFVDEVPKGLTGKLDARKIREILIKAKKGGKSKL
# In short: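 Quantitative HTS format; KM concentrations of both substrates. Purified P. pyralis FLuc activity quantified from luminescence images.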
# [3] = qHTS assay to identify small molecule agonists of the constitutive androstane receptor (CAR) signaling pathway - cell viability counter screen (AID 1224836); also: series mostly up to about 92 µM; nearly all actives have a fitted effect of over 45% in size
# In short: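 Fluorescence from CellTiter-Fluor indicates live cells after 23 h exposure. The human hepatoma line expresses hCAR and a CYP2B6-2.2kb reporter. Incubation medium contains 0.75 uM PK11195 (final).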
# [4] = qHTS assay to identify small molecule antagonists of the constitutive androstane receptor (CAR) signaling pathway - cell viability counter screen (AID 1224837); also: series mostly up to about 92 µM; nearly all actives have a fitted effect of over 45% in size
# In short: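 Using CellTiter-Fluor, viability is scored in HepG2 cells stably carrying hCAR and a 2.2kb CYP2B6 reporter after 23 hr compound exposure across 15 concentrations, with CITCO present at 50 nM.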
# [5] = target: Nuclear receptor subfamily 1 group I member 3 (Homo sapiens) (UniProt Q14994); test: qHTS assay to identify small molecule antagonists of the constitutive androstane receptor (CAR) signaling pathway (AID 1224838);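 also: HepG2 cells stably expressing hCAR with CYP2B6 luciferase reporter stimulated by CITCO; nearly all actives have a fitted effect of over 40% in size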
# Chain of Nuclear receptor subfamily 1 group I member 3 (Homo sapiens) (Q14994 whole entry, looked up): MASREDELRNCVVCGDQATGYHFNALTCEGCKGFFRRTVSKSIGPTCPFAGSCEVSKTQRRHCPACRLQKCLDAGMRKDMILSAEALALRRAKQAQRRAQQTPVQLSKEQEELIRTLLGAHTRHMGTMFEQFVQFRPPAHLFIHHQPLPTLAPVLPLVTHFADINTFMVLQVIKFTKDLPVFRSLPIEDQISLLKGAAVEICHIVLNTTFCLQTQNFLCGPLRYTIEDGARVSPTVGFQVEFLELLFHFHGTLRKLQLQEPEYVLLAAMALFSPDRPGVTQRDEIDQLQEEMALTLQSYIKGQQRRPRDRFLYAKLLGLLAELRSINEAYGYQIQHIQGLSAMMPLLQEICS
# In short: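 Reporter luminescence was quantified after 24 h exposure of hCAR/CYP2B6-2.2kb double-stable HepG2 cells to compounds at 15 concentrations in the presence of 50 nM CITCO final.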
# [6] = target: Nuclear receptor subfamily 1 group I member 3 (Homo sapiens) (UniProt Q14994); test: qHTS assay to identify small molecule agonists of the constitutive androstane receptor (CAR) signaling pathway (AID 1224839);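 also: HepG2 cells stably carrying human CAR and a CYP2B6 luciferase reporter; series mostly up to about 92 µM; nearly all actives have a fitted effect of over 15% in size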
# In short: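 Stable hCAR/CYP2B6-2.2kb HepG2 line in DMEM with 10% FBS; compounds (15 concentrations) and 0.75 uM PK11195 final, 24 h at 37 C/5% CO2, then ONE-Glo luminescence after 30 min.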
# [7] = qHTS assay to identify small molecule antagonists of the estrogen related receptor signaling pathway with the pleiotropic PPARgamma coactivator (PGC) from Tox21 10K library - cell viability counter screen (AID 1224840; active = well fitted cell-killing curve with a large enough effect in the repeat runs, not every such curve was filed as active; also: nearly all actives have a fitted effect of over 40% in size)
# In short: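 Here the PGC/ERR cells serve as a cytotoxicity control: they are exposed to compounds for 17.5 hours at 37 C, and live-cell signal is quantified using CellTiter-Fluor fluorescence.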
# [8] = qHTS assay to identify small molecule agonists of the estrogen related receptor signaling pathway with the pleiotropic PPARgamma coactivator (PGC) (AID 1224823)
# In short: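 Cell-based luciferase assay in the NTP-supplied PGC/ERR line, 2,000 cells/well; 18 h compound exposure at 37 C, luminescence after One-Glo.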
# [9] = qHTS assay to identify small molecule antagonists of the estrogen related receptor signaling pathway with the pleiotropic PPARgamma coactivator (PGC) from Tox21 10K library (AID 1224841; call rule not given here; also: series mostly up to about 92 µM; actives are mostly falling curves and most rising ones were filed inactive; nearly all actives have a fitted effect of over 50% in size)
# In short: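 Each well held 2,000 PGC/ERR cells, pre-incubated six hours (37 C, 5% CO2). Test substances in DMSO were added by pin tool and left for 18 h at 37 C before luciferase detection by One-Glo.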
# [10] = qHTS assay to identify small molecule agonists of the estrogen related receptor signaling pathway with the pleiotropic PPARgamma coactivator (PGC) from Tox21 10K library (AID 1224842); also: nearly all actives have a fitted effect of over 15% in size
# In short: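 PGC/ERR reporter cells (NTP line) were seeded 2,000 per well, rested 6 h at 37 C/5% CO2, then pin-dosed with compounds in DMSO for 18 h at 37 C; luciferase read by One-Glo luminescence after 30 min at room temperature.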
compound,measurement,setting,value
O=C(O)C(=O)Cc1ccccc1,Potency,[1],inactive
same,Potency,[2],inactive
same,Potency,[3],inactive
same,Potency,[4],inactive
same,outcome,[5],inactive
same,Potency,[6],inactive
same,outcome,[7],inactive
CCN(C)C(=O)Oc1cccc([C@H](C)N(C)C)c1,Potency,[1],inactive
same,Potency,[2],inactive
same,Potency,[3],inactive
same,Potency,[4],inactive
same,outcome,[5],inactive
same,Potency,[6],inactive
same,outcome,[7],inactive
Cc1cccc(OCC(O)CNC(C)(C)C)c1C (configuration not stated),Potency,[1],inactive
same,Potency,[2],inactive
same,Potency,[3],inactive
same,Potency,[4],inactive
same,outcome,[5],inactive
same,Potency,[6],inactive
same,outcome,[7],inactive
NC(CO)C(=O)NNCc1ccc(O)c(O)c1O (configuration not stated),outcome,[8],inactive
same,Potency,[1],inactive
same,Potency,[2],inactive
same,Potency,[3],inactive
same,outcome,[7],inactive
same,Potency,[9],inactive
same,outcome,[10],inactive
C[C@@H](O)[C@H]1C(=O)N2C(C(=O)O)=C(SCCN=CN)C[C@H]12,outcome,[8],inactive
same,Potency,[1],inactive
same,Potency,[2],inactive
same,Potency,[3],inactive
same,Potency,[4],inactive
same,outcome,[5],inactive
same,Potency,[6],inactive
same,outcome,[7],inactive
same,Potency,[9],inactive
same,outcome,[10],inactive
CCC(CC)CO,Potency,[1],inactive
same,Potency,[2],inactive
same,Potency,[3],inactive
same,Potency,[4],inactive
same,outcome,[5],inactive
same,Potency,[6],inactive
same,outcome,[7],inactive
CCOCCOCCOCC,Potency,[1],inactive
same,Potency,[2],inactive
same,Potency,[3],inactive
same,Potency,[4],inactive
same,outcome,[5],inactive
same,Potency,[6],inactive
same,outcome,[7],inactive
COc1cc2c(cc1OC)C(=O)CC2,Potency,[1],inactive
same,Potency,[2],inactive
same,Potency,[3],inactive
same,Potency,[4],inactive
same,outcome,[5],inactive
same,Potency,[6],inactive
same,outcome,[7],inactive
CNS(=O)(=O)CCc1ccc2[nH]cc(C3CCN(C)CC3)c2c1,Potency,[1],inactive
same,Potency,[2],inactive
same,Potency,[3],inactive
same,Potency,[4],inactive
same,outcome,[5],inactive
same,Potency,[6],inactive
same,outcome,[7],inactive
CCCCCCCC/C=C\CCCCCCCC(=O)OCCCC,"viability change, negative = cytotoxic",[1],-0.0583% [at 19 µM]
same,"activity change, negative = inhibition",[2],-1.11% [at 23.6 µM]
same,"viability change, negative = cytotoxic",[3],-5.62% [at 19 µM]
same,"activity change, negative = cytotoxicity",[4],3.28% [at 19 µM]
same,"activity, negative = inhibition",[5],20.6% [at 19 µM]
same,activation,[6],0.178% [at 19 µM]
same,"viability change, negative = cytotoxic",[7],-2.58% [at 19 µM]
same,activation,[10],-2.76% [at 19 µM]
C[Si](C)(C)C,Potency,[1],inactive
same,Potency,[2],inactive
same,Potency,[3],inactive
same,Potency,[4],inactive
same,outcome,[5],inactive
same,Potency,[6],inactive
same,outcome,[7],inactive
same,Potency,[9],inactive
same,outcome,[10],inactive
O=S(O)(O)=S,"viability change, negative = cytotoxic",[1],0.32% [at 8.39 µM]
same,"activity change, negative = inhibition",[2],1.12% [at 10.5 µM]
same,"viability change, negative = cytotoxic",[3],1.44% [at 8.39 µM]
same,"activity change, negative = cytotoxicity",[4],0.559% [at 8.39 µM]
same,"activity, negative = inhibition",[5],-2.22% [at 8.39 µM]
same,"viability change, negative = cytotoxic",[7],0.0211% [at 8.39 µM]
same,activation,[10],-0.09% [at 8.39 µM]
COP(=O)(OC)OC(c1ccc(Cl)cc1)P(=O)(OC)OC (configuration not stated),Potency,[1],inactive
same,Potency,[2],inactive
same,Potency,[3],inactive
same,Potency,[4],inactive
same,outcome,[5],inactive
same,Potency,[6],inactive
same,outcome,[7],inactive
same,Potency,[9],inactive
same,outcome,[10],inactive
Nc1ncnc(Nc2ccccc2)n1,Potency,[1],inactive
same,Potency,[2],inactive
same,Potency,[3],inactive
same,Potency,[4],inactive
same,outcome,[5],inactive
same,outcome,[7],inactive
CCNC(=O)C1CC(C)CCC1C(C)C (configuration not stated),Potency,[1],inactive
same,Potency,[2],inactive
same,Potency,[3],inactive
same,Potency,[4],inactive
same,outcome,[5],inactive
same,Potency,[6],inactive
same,outcome,[7],inactive
same,Potency,[9],inactive
same,outcome,[10],inactive
CC(C)(C)NC(N)=O,Potency,[1],inactive
same,Potency,[2],inactive
same,Potency,[3],inactive
same,Potency,[4],inactive
same,outcome,[5],inactive
same,Potency,[6],inactive
same,outcome,[7],inactive
same,Potency,[9],inactive
same,outcome,[10],inactive
COc1nccnc1NS(=O)(=O)c1ccc(N)cc1,Potency,[1],inactive
same,Potency,[2],inactive
same,Potency,[3],inactive
same,Potency,[4],inactive
same,outcome,[5],inactive
same,Potency,[6],inactive
same,outcome,[7],inactive
same,Potency,[9],inactive
same,outcome,[10],inactive
COC(=O)c1ccccc1C(=O)c1ccc(OCCN2CCCCC2)cc1,Potency,[1],inactive
same,Potency,[2],inactive
same,Potency,[3],inactive
same,Potency,[4],inactive
same,outcome,[5],inactive
same,Potency,[6],inactive
same,outcome,[7],inactive
same,Potency,[9],inactive
same,outcome,[10],inactive
O=C(O)c1cc(Cl)cc([N+](=O)[O-])c1Cl,Potency,[1],inactive
same,Potency,[2],inactive
same,Potency,[3],inactive
same,Potency,[4],inactive
same,outcome,[5],inactive
same,Potency,[6],inactive
same,outcome,[7],inactive
same,Potency,[9],inactive
same,outcome,[10],inactive
Cc1cc(Cl)c(C)cc1Cl,Potency,[1],inactive
same,Potency,[2],inactive
same,Potency,[3],inactive
same,Potency,[4],inactive
same,outcome,[5],inactive
same,Potency,[6],inactive
same,outcome,[7],inactive
same,Potency,[9],inactive
same,outcome,[10],inactive
COc1ccc2c(c1)C(=O)N(CCc1ccc(S(=O)(=O)NC(=O)NC3CCCCC3)cc1)C(=O)C2(C)C,Potency,[1],inactive
same,Potency,[2],inactive
same,Potency,[3],inactive
same,Potency,[4],inactive
same,Potency,[6],inactive
same,outcome,[7],inactive
CC(C)c1ccc2cc(C(C)C)ccc2c1,Potency,[1],inactive
same,Potency,[2],15.9 µM (active)
same,Potency,[3],inactive
same,Potency,[4],inactive
same,outcome,[7],inactive
Cc1ccsc1/C=C/C1=NCCCN1C,Potency,[1],inactive
same,Potency,[2],inactive
same,Potency,[3],inactive
same,Potency,[4],inactive
same,outcome,[5],inactive
same,Potency,[6],inactive
same,outcome,[7],inactive
same,Potency,[9],inactive
same,outcome,[10],inactive
CC(=C(CCOC(=O)C(C)C)SSC(CCOC(=O)C(C)C)=C(C)N(C=O)Cc1cnc(C)nc1N)N(C=O)Cc1cnc(C)nc1N,Potency,[1],inactive
same,Potency,[2],inactive
same,Potency,[3],inactive
same,Potency,[4],inactive
same,outcome,[5],inactive
same,Potency,[6],inactive
same,outcome,[7],inactive
same,Potency,[9],inactive
same,outcome,[10],inactive
N#Cc1ccc(C(=O)O)cc1,Potency,[1],inactive
same,Potency,[2],inactive
same,Potency,[3],inactive
same,Potency,[4],inactive
same,outcome,[5],inactive
same,Potency,[6],inactive
same,outcome,[7],inactive
same,Potency,[9],inactive
same,outcome,[10],inactive
CCOC(=O)c1ncn2c1CN(C)C(=O)c1cc(F)ccc1-2,Potency,[1],inactive
same,Potency,[2],inactive
same,Potency,[3],inactive
same,Potency,[4],inactive
same,Potency,[6],inactive
same,outcome,[7],inactive
C[C@@H](Oc1ccc(CNC(=O)c2cccnc2Oc2ccc3c(c2)OCO3)c(F)c1)C(=O)O,Potency,[1],inactive
same,Potency,[2],inactive
same,Potency,[3],inactive
same,Potency,[4],inactive
same,outcome,[5],inactive
same,Potency,[6],inactive
same,outcome,[7],inactive
same,Potency,[9],inactive
same,outcome,[10],inactive
